Experimental data: the supplement of paper PMC6555819

Each sequence was assayed on FXR:RXRa (NR concentration 270 nM, RXRa partner concentration 90 nM) (assay: PBM binding z-score (relative to random genomic background probes); higher = stronger binding; sequences stand for … in GC…GCGATTGACAGCGTAGAATGAAGG).
Outline: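 Probes were double-stranded and carried 34-nt variable regions with direct-repeat seeds, single-nucleotide variants, half-site ablations and random human genomic background sequences, printed on custom Agilent 4×180K protein-binding microarrays. Arrays were incubated 1 h with ligand-free nuclear receptor dimers in PBS pH 7.4, 2% milk, 0.02% Triton X-100, 1 mM DTT, 0.2 mg/mL BSA and 0.4 mg/ml salmon testes DNA. Antibodies against each partner (one per run) detected binding, and scanned fluorescence was regression-normalized. Binding z-scores use the random background probes as reference.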

| Sequence | PBM binding z-score |
| --- | --- |
| CCGAGTAGGTTACGAGGGGGCATTCAATGCGAAT | 2.32 |
| CCGAGTAGGTTACGAGGGGGCATTTAGTGCGAAT | 2.43 |
| TCGAGTAGGTTACGGGGGGATTCAGGGATGAAGA | 2.95 |
| CTGAGTAGGTTACGAGGGGGCATTCAGTGCGAAT | 1.65 |
| CTATGTAGGTTAAGGGGGTCATACAGTTTGAAAG | 5.2 |
| CTATGTAGGTTAAGGGGGTCTTTCAGTTTGAAAG | 0.885 |
| CCGAGTAGGTTACGAGGGGGCAATCAGTGCGAAT | 2.55 |
| CCGAGTAGGTTACCAGGGGGCATTCAGTGCGAAT | 2.76 |
| TCGAGTCGGTTACGGGGGCATTCAGGGATGAAGA | 1.7 |
| TCGAGTAGGTTACGGGGACATTCAGGGATGAAGA | 0.831 |
| CTATGTAGGTTAAGGGGGTCATTCCGTTTGAAAG | 4.77 |
| CTATGTAGGTTGAGGGGGTCATTCAGTTTGAAAG | 4.59 |
| CCGAGTGGGTTACGAGGGGGCATTCAGTGCGAAT | 2.73 |
| CCGAGTAGGTTATGAGGGGGCATTCAGTGCGAAT | 3.13 |
| CCGAGTAGGTAACGAGGGGGCATTCAGTGCGAAT | 1.91 |
| CCGGGTAGGTTACGAGGGGGCATTCAGTGCGAAT | 2.48 |
| CCGAGTAGCTTACGAGGGGGCATTCAGTGCGAAT | 0.729 |
| CTATGAAGGTTAAGGGGGTCATTCAGTTTGAAAG | 5.47 |
| CCGAGTAGGTTACGAGGAGGCATTCAGTGCGAAT | -0.167 |
| CTCTGTAGGTTAAGGGGGTCATTCAGTTTGAAAG | 5.36 |

| Sequence | PBM binding z-score |
| --- | --- |
| CTATGGAGGTTAAGGGGGTCATTCAGTTTGAAAG | 6.34 |
| TCGAGTAGGTTACGGGGGCATTCACGGATGAAGA | 2.41 |
| CTATGTAGGTTAAGGGGGTCATTCAGTTTGAAAG | 5.62 |
| CCGAGTAGGTTACGAGGGGGCCTTCAGTGCGAAT | 0.952 |
| CCGAGTAGGTTACGAGGGGGCATTCACTGCGAAT | 2.07 |
| CCGAGTAGGTTACGAGGGGGCATTCATTGCGAAT | 2 |
| CTATATAGGTTAAGGGGGTCATTCAGTTTGAAAG | 6.35 |
| CAGAGTAGGTTACGAGGGGGCATTCAGTGCGAAT | 3.11 |
| CTATGTAGGTTAAGGGGTTCATTCAGTTTGAAAG | 2.03 |
| CCGAGTAGGTTACGAGGCGGCATTCAGTGCGAAT | -0.0338 |
| CTAAGTAGGTTAAGGGGGTCATTCAGTTTGAAAG | 5.01 |
| TCGAGTAGGCTACGGGGGCATTCAGGGATGAAGA | 1.68 |
| CCATGTAGGTTAAGGGGGTCATTCAGTTTGAAAG | 4.98 |
| CTATGTAGGTTAAGGGTGTCATTCAGTTTGAAAG | 0.954 |
| CTATGTAGGCTAAGGGGGTCATTCAGTTTGAAAG | 3.71 |
| CCGAGTAGGTTACGAGGGGGCTTTCAGTGCGAAT | 1.47 |
| CTATGTAGGTTAAGGGGGTCATTCGGTTTGAAAG | 5.21 |
| CTATGTTGGTTAAGGGGGTCATTCAGTTTGAAAG | 4.6 |
| CCGAGTAGGTTACGAGGGGGCATCCAGTGCGAAT | 1.87 |
